From the supplement of paper PMC10338343
± gives the standard deviation.

Assays:
[1] = tested on: MILI (PIWIL2) piRISC loaded with L1MC piRNA (26 nt); assay: pre-steady-state target cleavage rate (min^-1); guide: L1MC piRNA 5'p-UAACUAAAUACUAUGCAAGCUGUAGG; higher = faster piRNA-guided slicing of the target
Summary of the method: (§1)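 A transcribed, DNA-blocked target RNA library (0.1 nM) and 1 nM active affinity-purified piRISC bearing one synthetic guide were incubated in HEPES–potassium acetate buffer at 33 °C for 0–8 or 0–960 min, either with or without 500 nM GTSF1 partner protein. Uncleaved targets were sequenced, normalised to depth and to weakly complementary targets, and pooled over three trials, with k3 capped at 0.0001 min^-1. The pre-steady-state cleavage rate was derived with a burst-and-steady-state fit.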

[2] = tested on: EfPiwi piRISC loaded with L1MC piRNA (26 nt); assay: pre-steady-state target cleavage rate (min^-1); auxiliary factor: 500 nM Ephydatia muelleri Gtsf1; guide: L1MC piRNA 5'p-UAACUAAAUACUAUGCAAGCUGUAGG; MIWI and MILI are mouse PIWI proteins and EfPiwi is from a freshwater sponge; tags in brackets are library labels; higher = faster piRNA-guided slicing of the target
Summary of the method: as §1

[3] = auxiliary factor: 500 nM mouse GTSF1
[4] = auxiliary factor: none (no GTSF1)

| Sequence | pre-steady-state target cleavage rate [1, 3] | pre-steady-state target cleavage rate [1, 4] | pre-steady-state target cleavage rate [2] |
| --- | --- | --- | --- |
| UCCUGCUUCAGCUUGCAAAGUAUUUAGUUA | 0.122 ± 0.0063 | 0.00828 ± 0.0015 | 0.0683 ± 0.018 |
| UCCUGGAUCAGCUUGCAUAGUAUAUUAGUUA | 0.273 ± 0.015 | 0.00593 ± 0.0025 | 0.127 ± 0.043 |
| UCCUGGAACAGCUUGCAAGUAUUUAGUUA | 0.141 ± 0.013 | 0.00614 ± 0.0021 | 0.00284 ± 0.0019 |
| UCCUCCUACUGCUUGCAAAGUAUUUAGUUA | 0.138 ± 0.011 | 0.00644 ± 0.0018 | 0.0558 ± 0.017 |
| UCCUGGAACAGGUUGCUUAGUAUUUAGUUA | 0.253 ± 0.015 | 0.0109 ± 0.0031 | 0.00924 ± 0.0022 |
| UCCUGGAUGAGCUGCAUAGUAUUUAGUUA | 0.101 ± 0.013 | 0.00501 ± 0.0028 | 0.00786 ± 0.0028 |
| UCCUCCUUCAGGUUGCAUAGUAUUUAGUUA | 0.239 ± 0.013 | 0.0102 ± 0.002 | 0.0528 ± 0.012 |
| UCCUGGUACAGGUUGCAUAGUAUUUAGUUA | 0.217 ± 0.022 | 0.0148 ± 0.004 | 0.0211 ± 0.0053 |
| UCCUCCUUCAGCUAGCAUAGUAUUUAGUUA | 0.228 ± 0.017 | 0.00519 ± 0.0022 | 0.0131 ± 0.0046 |
| UCCUGGUACAGAUUGCAUAGUAUUUAGUUA | 0.257 ± 0.028 | 0.0104 ± 0.0044 | 0.0131 ± 0.0038 |
| UCCUGGUACAUCUUGCAUAGUAUUUAGUUA | 0.237 ± 0.018 | 0.00962 ± 0.0032 | 0.0254 ± 0.01 |
| UCCUGGAACAGCUUGCAUAGUAAUUAGUUA | 0.268 ± 0.022 | 0.00705 ± 0.0022 | 0.00814 ± 0.0027 |
| UCCUGGAUCAGGUUGCUUAGUAUUUAGUUA | 0.189 ± 0.011 | 0.00878 ± 0.0023 | 0.00555 ± 0.0024 |
| UCCUGCUACAGCUUGGUAAGUAUUUAGUUA | 0.131 ± 0.019 | 0.00591 ± 0.0018 | 0.00341 ± 0.0025 |
| UCCUCCUACAGCUUGCGUAGUAUUUAGUUA | 0.28 ± 0.015 | 0.0113 ± 0.003 | 0.031 ± 0.011 |
| UCCUGCUACACCUUGCAUAGUAAUUAGUUA | 0.157 ± 0.026 | 0.00684 ± 0.002 | 0.00647 ± 0.0028 |
| UCCUCCUUCUGCUUGCAUAGUAUUUAGUUA | 0.269 ± 0.018 | 0.00966 ± 0.002 | 0.11 ± 0.028 |
| UCCUCCUCCAGCUUGCAUAGUAUUUAGUUA | 0.265 ± 0.019 | 0.00605 ± 0.0026 | 0.194 ± 0.056 |
| UCCUGGAUCAGCUUGCAUAGUAUUAAGUUA | 0.262 ± 0.026 | 0.00729 ± 0.0019 | 0.0323 ± 0.0094 |
| UCCUCCAACAGGUUGCAUAGUAUUUAGUUA | 0.28 ± 0.011 | 0.00862 ± 0.0019 | 0.0491 ± 0.011 |
| UCCUGGAUGUCCUUGCAUAGUAUUUAGUUU [g2:g19:cont:t1U] | 0.17 ± 0.022 | 0.0113 ± 0.0024 | 0.00601 ± 0.0034 |
| UCCUGGAAGAGCUUGCAUAGUAUUUAGAUA | 0.182 ± 0.034 | 0.00463 ± 0.0025 | 0.00519 ± 0.0023 |
| UCCUGGAACAGCUUGCAUAGUAUGUUAGUUA | 0.243 ± 0.046 | 0.0048 ± 0.0027 | 0.00812 ± 0.0028 |
| UCCUGCUUACAGCUUGCAUAGUAUUUAGUUA | 0.451 ± 0.043 | 0.0088 ± 0.0032 | 0.0638 ± 0.015 |
| UCCUGGUACAGCUUGUAUAGUAUUUAGUUA | 0.242 ± 0.017 | 0.0121 ± 0.0031 | 0.0177 ± 0.0048 |

| Sequence | pre-steady-state target cleavage rate [1, 3] | pre-steady-state target cleavage rate [1, 4] | pre-steady-state target cleavage rate [2] |
| --- | --- | --- | --- |
| UCCUCCUACAGCUUGCAAAGUAUAUAGUUA | 0.115 ± 0.015 | 0.00276 ± 0.0025 | 0.008 ± 0.0043 |
| UCCUGGUCACAGCUUGCAUAGUAUUUAGUUA | 0.239 ± 0.018 | 0.0126 ± 0.0051 | 0.00857 ± 0.0072 |
| UCCUGCUACAGCUUGCAUAGUUAUUAGUUA | 0.0372 ± 0.013 | 0.00337 ± 0.002 | 0.00354 ± 0.0022 |
| UCCUGGAACAGCUUGCAUAGUAUUUAGGUUA | 0.23 ± 0.041 | 0.00413 ± 0.0032 | 0.00305 ± 0.0027 |
| UCCUGCUACAGCUUGCAUAGUAUUUGGUUA | 0.27 ± 0.029 | 0.00697 ± 0.0023 | 0.00556 ± 0.0012 |
| UCCUCCUACAGCUAGCAUAGUUUUUAGUUA | 0.0658 ± 0.011 | 0.00299 ± 0.0026 | 0.00442 ± 0.0017 |
| UCCUGGAUGUCCUUUGCAUAGUAUUUAGUUA | 0.0866 ± 0.015 | 0.0072 ± 0.0024 | 0.00785 ± 0.0043 |
| UCCUGGAACAGGUUGCAUACUAUUUAGUUA | 0.0491 ± 0.0087 | 0.00363 ± 0.002 | 0.00367 ± 0.0017 |
| UCCUGGUACAGCUUGCAUCGUAUUUAGUUA | 0.0739 ± 0.014 | 0.00985 ± 0.0037 | 0.00642 ± 0.0025 |
| UCCUGGAUGUGCUUGCAUGGUAUUUAGUUA | 0.086 ± 0.014 | 0.0124 ± 0.0032 | 0.0043 ± 0.0042 |
| UCCUGCUACAGCUUGGAUAGUAUAUAGUUA | 0.222 ± 0.026 | 0.00442 ± 0.0023 | 0.0128 ± 0.0037 |
| UCCUGGAUGAGCUAGCAUACUAUUUAGUUA | 0.0848 ± 0.017 | 0.00398 ± 0.0027 | 0.00286 ± 0.002 |
| UCCUGCUACAGCUUGCAUAGUAUUUAGUGA | 0.193 ± 0.033 | 0.00299 ± 0.0027 | 0.00567 ± 0.0019 |
| UCCUGGUAGAGCUUGCAUAGUAUUUAGUUA | 0.245 ± 0.015 | 0.00842 ± 0.0022 | 0.0138 ± 0.0044 |
| UCCUCCUACAGCUUGCAUAGUAUUUAGAUA | 0.205 ± 0.035 | 0.00357 ± 0.003 | 0.00505 ± 0.0025 |
| UCCUGCUAGAGCAUGCAUAGUAUUUAGUUA | 0.226 ± 0.018 | 0.00708 ± 0.0024 | 0.00618 ± 0.0015 |
| UCCUGGAUCAGCUUACAUAGUAUUUAGUUA | 0.249 ± 0.014 | 0.00805 ± 0.0023 | 0.175 ± 0.039 |
| UCCUGCUACAGCAUGGAUAGUAUUUAGUUA | 0.257 ± 0.021 | 0.00639 ± 0.0031 | 0.00804 ± 0.0023 |
| UCCUGCUACACCUUGGAUAGUAUUUAGUUA | 0.122 ± 0.021 | 0.00552 ± 0.0022 | 0.00538 ± 0.0021 |
| UCCUGGUAGAGGUUGCAUAGUAUUUAGUUA | 0.185 ± 0.024 | 0.0103 ± 0.0031 | 0.00483 ± 0.0034 |
| UCCUGGAUGUCCUUGCAUAGUAUUUAGUUC [g2:g19:cont:t1C] | 0.0893 ± 0.011 | 0.00931 ± 0.0026 | 0.00867 ± 0.0028 |
| UCCUCCUACAGCUUGGCAUAGUAUUUAGUUA | 0.338 ± 0.057 | 0.00447 ± 0.0021 | 0.0133 ± 0.0047 |
| UCCUGGAACAGCUACCAUAGUAUUUAGUUA | 0.174 ± 0.016 | 0.00403 ± 0.0022 | 0.00309 ± 0.0026 |
| UCCUGGAUGAGCUUGGAUAGUAUUUAGUUA | 0.163 ± 0.011 | 0.00612 ± 0.0024 | 0.0043 ± 0.0033 |
| UCCUCCUACAGCUUGCAUAGUAUUUAAUUA | 0.11 ± 0.019 | 0.00326 ± 0.0027 | 0.00331 ± 0.003 |
